# Laboratory results from PubChem BioAssay (Tox21).
# Several values for one entry are separate records, joined by “and”; a condition that tells them apart may be missing. Equal values may be shown once. Inconclusive results are not listed. Entries that show only a call come without a potency. The source holds several records for some structures; these can differ, active in one and inactive in another. Activity calls are given as the source filed them. Unless noted, calls follow the shape of the dose curve; as a rule, active = well fitted curve in the direction sought with a large enough effect in the repeat runs; inconclusive = weak or mixed curves; inactive = no such curve, though single readings can be large; an effect the other way counts as inactive or inconclusive.
# Columns and labels:
# [1] = qHTS assay to identify small molecule agonists of the peroxisome proliferator-activated receptor delta (PPARd) signaling pathway - cell viability counter screen (AID 743211); also: nearly all actives have a fitted effect of over 55% in size; also: potency is read from the fitted curve at half-maximal effect
# Outline: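 Luminescent ATP viability assay (CellTiter-Glo, 30 min RT) in UAS-bla HEK293H cells carrying the PPAR delta reporter construct, 3000 cells/well, after a 17 h compound treatment at 37 C.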
# [2] = molecular target: Peroxisome proliferator-activated receptor delta (Homo sapiens) (UniProt Q03181); assay: qHTS assay to identify small molecule agonists of the peroxisome proliferator-activated receptor delta (PPARd) signaling pathway (AID 743212; calls by dose curve;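 also: HEK293H cells with PPARd UAS beta-lactamase reporter GeneBLAzer system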)
# Outline: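 Steps: seed PPARd-bla HEK293H cells; incubate 5 h, 37 C, 5% CO2; add compounds in DMSO; incubate, 37 C; add LiveBLAzer B/G FRET substrate; hold 2 h at room temperature; measure fluorescence.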
# [3] = qHTS assay to identify small molecule antagonists of the peroxisome proliferator-activated receptor delta (PPARd) signaling pathway - cell viability counter screen (AID 743213); also: nearly all actives have a fitted effect of over 50% in size; also: potency is read from the fitted curve at half-maximal effect
# Outline: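 HEK293H cells with the PPARd UAS-bla reporter, co-treated 17 h at 37 C with compounds and L165041 (300 nM final), were lysed with CellTiter-Glo. Luminescence indicated viable cell content.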
# [4] = qHTS assay to identify small molecule agonists of the farnesoid-X-receptor (FXR) signaling pathway - cell viability counter screen (AID 743218); also: nearly all actives have a fitted effect of over 45% in size; also: potency is read from the fitted curve at half-maximal effect
# Outline: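 Same-well cytotoxicity check on FXR-UAS-bla HEK 293T cells: 5 h attachment, 16 h compound at 37 C, CellTiter-Glo luminescence read at room temperature after 30 min.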
# [5] = molecular target: Bile acid receptor (Homo sapiens) (UniProt Q96RI1); assay: qHTS assay to identify small molecule agonists of the farnesoid-X-receptor (FXR) signaling pathway (AID 743220; active = well fitted activation curve with a large enough effect in the signal ratio in the repeat runs, not every such curve was filed as active; the % refers to the signal ratio)
# Outline: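 FXR-UAS-bla HEK 293T cells carrying a UAS-driven beta-lactamase reporter were plated for 5 h at 37C/5% CO2, then exposed to DMSO-dissolved Tox21 10K compounds for 16 h at 37C. A LiveBLAzer B/G FRET substrate was loaded for 2 h at room temperature before fluorescence reading.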
# [6] = qHTS assay to identify small molecule antagonists of the farnesoid-X-receptor (FXR) signaling pathway - cell viability counter screen (AID 743221; active = well fitted cell-killing curve with a large enough effect in the repeat runs, not every such curve was filed as active; also: nearly all actives have a fitted effect of over 50% in size)
# Outline: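 In GeneBLAzer FXR-UAS-bla HEK 293T cells stimulated with 50 uM chenodeoxycholic acid (final), compounds acted for 16 h at 37 C. Viability was assessed afterwards by CellTiter-Glo luminescence.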
# [7] = qHTS assay to identify small molecule agonists of the vitamin D receptor (VDR) signaling pathway - cell viability counter screen (AID 743224); also: nearly all actives have a fitted effect of over 50% in size; also: potency is read from the fitted curve at half-maximal effect
# Outline: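 Counter screen for cytotoxicity: VDR-bla cells at 2,000 cells/well, 16 h compound exposure, then CellTiter-Glo luminescence after the beta-lactamase measurement.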
# [8] = qHTS assay to identify small molecule antagonists of the vitamin D receptor (VDR) signaling pathway - cell viability counter screen (AID 743225); also: nearly all actives have a fitted effect of over 50% in size; also: potency is read from the fitted curve at half-maximal effect
# Outline: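 Luminescent cell viability (CellTiter-Glo) in VDR-bla HEK 293T cells after 16 h compound exposure at 37C in the presence of 3 nM final 1-alpha,25-dihydroxy vitamin D3.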
# [9] = qHTS assay to identify small molecule agonists of the NFkB signaling pathway - cell viability counter screen (AID 1159515; calls by dose curve; also: nearly all actives have a fitted effect of over 55% in size; also: potency is read from the fitted curve at half-maximal effect)
# Outline: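 Counter screen run alongside the NFkB-bla agonist assay: ME-180 reporter cells exposed to compounds for 5 hr, then lysed with CellTiter-Glo in the same wells. Luminescence, read after 30 min, reflects viable cells.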
# [10] = qHTS assay to identify small molecule agonists of the endoplasmic reticulum stress response signaling pathway (AID 1159516; active = well fitted activation curve with a large enough effect in the signal ratio in the repeat runs, not every such curve was filed as active; the % refers to the signal ratio)
# Outline: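 For this screen, HeLa cells stably carrying beta-lactamase under the ER stress response element received test compounds, positive controls or DMSO for 5 hr at 37 C; B/G FRET substrate was then added and dual-wavelength emission recorded.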
# [11] = qHTS assay to identify small molecule agonists of the endoplasmic reticulum stress response signaling pathway - cell viability counter screen (AID 1159517; calls by dose curve; also: nearly all actives have a fitted effect of over 50% in size; also: potency is read from the fitted curve at half-maximal effect)
# Outline: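 After overnight attachment, ESRE-bla HeLa cells were treated with Tox21 library compounds for 5 hr. CellTiter-Glo luminescence, read 30 min post-addition at room temperature, reported viability.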
# [12] = qHTS assay to identify small molecule antagonists of the retinoid-related orphan receptor gamma (ROR-gamma) signaling pathway - cell viability counter screen (AID 1159520); also: nearly all actives have a fitted effect of over 50% in size; also: potency is read from the fitted curve at half-maximal effect
# Outline: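 Cytotoxicity was read from cellular ATP (CellTiter-Glo luminescence) after 16 hr at 37 C with 1 uM doxycycline induction. The inducer was added 2 hr after compound transfer to Tet-on ROR gamma CHO cells.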
# [13] = molecular target: Nuclear receptor ROR-gamma (Homo sapiens) (UniProt P51449); assay: qHTS assay to identify small molecule antagonists of the retinoid-related orphan receptor gamma (ROR-gamma) signaling pathway (AID 1159521; also: nearly all actives have a fitted effect of over 50% in size; also: potency is read from the fitted curve at half-maximal effect)
# Outline: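 CHO cells expressing RORγ under a TET-on promoter, luciferase under RORE control. Dox 1 uM final, 16 h; compounds added 2 h prior. Luminescence decrease measured.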
# [14] = qHTS assay to identify small molecule agonists of the AP-1 signaling pathway - cell viability counter screen (AID 1159525; calls by dose curve; also: nearly all actives have a fitted effect of over 55% in size; also: potency is read from the fitted curve at half-maximal effect)
# Outline: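 Intracellular ATP by Cell Titer Glo luminescence (30 min, RT) in the same ME-180 AP-1-bla wells after the 5 h compound exposure at 37 °C. Normalised to tetra n-octyl ammonium bromide and DMSO controls.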
# [15] = qHTS assay to identify small molecule agonists of the AP-1 signaling pathway (AID 1159526; calls by dose curve)
# [16] = molecular target: Retinoic acid receptor RXR-alpha (Homo sapiens) (UniProt P19793); assay: qHTS assay to identify small molecule agonists of the RXR signaling pathway (AID 1159527; calls by dose curve; also: nearly all actives have a fitted effect of over 35% in size)
# Outline: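 Beta-lactamase reporter assay, agonist format. Engineered HEK 293T line, charcoal-stripped FBS at 2%, overnight (16 hr) exposure, fluorescence at 460 and 530 nm after 405 nm excitation.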
# [17] = molecular target: Peroxisome proliferator-activated receptor delta (Homo sapiens) (UniProt Q03181); assay: qHTS assay to identify small molecule antagonists of the peroxisome proliferator-activated receptor delta (PPARd) signaling pathway (AID 743215; active = well fitted inhibition curve with a large enough effect in the signal ratio in the repeat runs, not every such curve was filed as active; the % refers to the signal ratio;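 also: cells stimulated with agonist L165041 at 300 nM final during compound exposure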; also: potency is read from the fitted curve at half-maximal effect)
# Outline: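 Screen format: qHTS, antagonist mode. HEK293H PPARd-bla cells received compound and 300 nM L165041 (final), 17 h, 37 C. Beta-lactamase detected via FRET substrate fluorescence, 2 h, room temperature.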
# [18] = molecular target: Vitamin D3 receptor (Homo sapiens) (UniProt P11473); assay: qHTS assay to identify small molecule agonists of the vitamin D receptor (VDR) signaling pathway (AID 743222; calls by dose curve)
# Outline: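 Using LiveBLAzer B/G FRET detection, agonism was scored in VDR-bla cells exposed overnight (16 h, 37C) to DMSO-dissolved compounds; substrate incubation was 2 h at room temperature.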
# [19] = molecular target: Bile acid receptor (Homo sapiens) (UniProt Q96RI1); assay: qHTS assay to identify small molecule antagonists of the farnesoid-X-receptor (FXR) signaling pathway (AID 743217; active = well fitted inhibition curve with a large enough effect in the signal ratio in the repeat runs, not every such curve was filed as active; the % refers to the signal ratio)
# Outline: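 Quantitative HTS, beta-lactamase reporter format: FXR-UAS-bla HEK 293T cells co-treated 16 h at 37 °C with compounds and 50 uM final chenodeoxycholic acid, then read by B/G FRET fluorescence.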
# [20] = molecular target: Vitamin D3 receptor (Homo sapiens) (UniProt P11473); assay: qHTS assay to identify small molecule antagonists of the vitamin D receptor (VDR) signaling pathway (AID 743223; active = well fitted inhibition curve with a large enough effect in the signal ratio in the repeat runs, not every such curve was filed as active; the % refers to the signal ratio)
# Outline: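 Agonist 1alpha,25-dihydroxyvitamin D3 (3 nM in well) was added with each compound to VDR-bla cells preincubated 4 h. Cells stood 16 h at 37C, then FRET substrate 2 h at room temperature; fluorescence intensity recorded.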
# Retinoic acid receptor RXR-alpha (Homo sapiens), sequence (P19793 whole entry, looked up): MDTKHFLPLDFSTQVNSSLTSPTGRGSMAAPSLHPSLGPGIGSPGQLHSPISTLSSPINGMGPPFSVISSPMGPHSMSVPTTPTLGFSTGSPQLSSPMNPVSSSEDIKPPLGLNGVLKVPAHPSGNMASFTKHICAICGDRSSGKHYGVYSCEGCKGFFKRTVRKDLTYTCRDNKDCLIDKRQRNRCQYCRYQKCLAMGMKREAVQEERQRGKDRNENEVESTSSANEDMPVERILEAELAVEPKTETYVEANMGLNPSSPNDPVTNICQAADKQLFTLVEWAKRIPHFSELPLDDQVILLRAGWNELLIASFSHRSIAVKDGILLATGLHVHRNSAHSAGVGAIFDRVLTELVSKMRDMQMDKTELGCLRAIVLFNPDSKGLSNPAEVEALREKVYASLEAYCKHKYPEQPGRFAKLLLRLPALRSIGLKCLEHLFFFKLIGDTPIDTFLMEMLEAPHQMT
# Bile acid receptor (Homo sapiens), sequence (Q96RI1 whole entry, looked up): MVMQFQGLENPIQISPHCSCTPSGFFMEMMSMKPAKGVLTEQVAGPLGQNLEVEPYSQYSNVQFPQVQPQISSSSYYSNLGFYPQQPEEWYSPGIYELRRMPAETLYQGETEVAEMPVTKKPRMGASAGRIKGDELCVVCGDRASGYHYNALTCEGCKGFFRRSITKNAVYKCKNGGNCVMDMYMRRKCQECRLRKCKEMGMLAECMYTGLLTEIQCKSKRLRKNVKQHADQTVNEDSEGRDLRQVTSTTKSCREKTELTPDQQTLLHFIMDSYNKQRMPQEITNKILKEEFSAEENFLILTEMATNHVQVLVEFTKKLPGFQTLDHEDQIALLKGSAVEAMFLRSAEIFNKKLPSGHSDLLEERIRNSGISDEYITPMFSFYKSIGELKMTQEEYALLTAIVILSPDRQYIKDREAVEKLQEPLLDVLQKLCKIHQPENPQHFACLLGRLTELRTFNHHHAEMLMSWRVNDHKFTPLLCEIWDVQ
# Vitamin D3 receptor (Homo sapiens), sequence (P11473 whole entry, looked up): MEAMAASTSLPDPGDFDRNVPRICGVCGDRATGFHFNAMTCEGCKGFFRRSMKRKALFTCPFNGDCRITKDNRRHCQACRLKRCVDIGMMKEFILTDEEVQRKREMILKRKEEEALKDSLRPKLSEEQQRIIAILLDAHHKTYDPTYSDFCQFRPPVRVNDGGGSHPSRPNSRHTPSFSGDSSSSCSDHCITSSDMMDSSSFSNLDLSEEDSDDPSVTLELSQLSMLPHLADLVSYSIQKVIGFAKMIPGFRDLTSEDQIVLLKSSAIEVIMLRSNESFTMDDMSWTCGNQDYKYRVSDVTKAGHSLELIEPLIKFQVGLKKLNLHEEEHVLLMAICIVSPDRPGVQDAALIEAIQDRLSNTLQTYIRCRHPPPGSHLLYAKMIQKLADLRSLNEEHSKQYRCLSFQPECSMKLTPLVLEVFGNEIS
# Peroxisome proliferator-activated receptor delta (Homo sapiens), sequence (Q03181 whole entry, looked up): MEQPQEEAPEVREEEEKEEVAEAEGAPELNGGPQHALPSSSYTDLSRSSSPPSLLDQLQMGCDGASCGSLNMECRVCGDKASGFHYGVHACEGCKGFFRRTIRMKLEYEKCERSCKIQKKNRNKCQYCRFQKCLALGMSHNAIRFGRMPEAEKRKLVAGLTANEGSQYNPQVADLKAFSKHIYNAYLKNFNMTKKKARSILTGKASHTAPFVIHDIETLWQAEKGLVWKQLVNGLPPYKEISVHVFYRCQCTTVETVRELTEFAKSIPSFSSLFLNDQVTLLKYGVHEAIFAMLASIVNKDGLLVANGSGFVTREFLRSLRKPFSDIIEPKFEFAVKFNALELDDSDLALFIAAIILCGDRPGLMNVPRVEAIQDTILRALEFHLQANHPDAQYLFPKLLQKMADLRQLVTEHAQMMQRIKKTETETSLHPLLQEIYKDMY
Compound,Potency [1],Potency [2],Potency [3],Potency [4],Potency [5],Potency [6],Potency [7],Potency [8],Potency [9],outcome [10],Potency [11],Potency [12],Potency [13],Potency [14],Potency [15],Potency [16],Potency [17],Potency [18],Potency [19],Potency [20]
CCC[C@H](N[C@@H](C)C(=O)N1[C@H](C(=O)O)C[C@@H]2CCCC[C@@H]21)C(=O)OCC,inactive,inactive,inactive,inactive,inactive,inactive,inactive,inactive,inactive,inactive,inactive,inactive,inactive,inactive,inactive,inactive,–,–,–,–
CC(=O)CC(C)=O,inactive,inactive,inactive,inactive,–,inactive,inactive,–,inactive,inactive,inactive,inactive,inactive,inactive,inactive,inactive,–,–,–,–
COc1nc(C)nc(Cl)c1NC1=NCCN1,inactive,inactive,inactive,inactive,–,inactive,inactive,inactive,inactive,inactive,inactive,inactive,inactive,inactive,inactive,inactive,inactive,inactive,–,–
Cc1cccc(O)c1C,inactive,inactive,inactive,inactive,inactive,inactive,inactive,inactive,inactive,inactive,inactive,inactive,inactive,inactive,inactive,inactive,inactive,inactive,–,–
C#CC(C)(CC)OC(=O)c1ccccc1C(=O)O (configuration not stated),inactive,inactive,–,inactive,–,inactive,inactive,inactive,inactive,inactive,inactive,inactive,inactive,inactive,inactive,inactive,inactive,inactive,–,–
CC1COC(=O)O1 (configuration not stated),inactive,inactive,inactive,inactive,inactive,inactive,inactive,inactive,inactive,inactive,inactive,inactive,inactive,inactive,inactive,inactive,–,inactive,inactive,inactive
c1ccc2c(c1)CCCC2C1=NCCN1 (configuration not stated),inactive,inactive,inactive,inactive,inactive,inactive,inactive,inactive,inactive,inactive,inactive,inactive,inactive,inactive,inactive,inactive,inactive,inactive,inactive,–
CC(=O)O[C@]1(C(C)=O)CC[C@H]2[C@@H]3C[C@H](C)C4=CC(=O)CC[C@]4(C)[C@H]3CC[C@@]21C,inactive,inactive,inactive,inactive,inactive,inactive,inactive,inactive,inactive,inactive,inactive,inactive,26.6 µM (active),inactive,–,–,inactive,–,–,–
CC(C)CCOC(=O)c1ccc(N(C)C)cc1,inactive,inactive,inactive,inactive,–,inactive,inactive,inactive,inactive,inactive,inactive,inactive,–,inactive,inactive,inactive,inactive,inactive,–,–
CCc1ccc(C(c2ccc(CC)cc2)C(Cl)Cl)cc1,inactive,inactive,inactive,–,inactive,inactive,inactive,inactive,inactive,inactive,inactive,inactive,–,inactive,inactive,–,inactive,inactive,–,inactive
CC(C)(C)c1cc(C(C)(C)C)c(O)c(C(C)(C)C)c1,49 µM (active),inactive,–,–,inactive,inactive,–,inactive,inactive,inactive,inactive,inactive,inactive,inactive and 49 µM (active),inactive,–,inactive,–,–,–
O=C(OCc1ccccc1)c1ccc(O)cc1,inactive,–,inactive,inactive,inactive,inactive,inactive,inactive,inactive,inactive,inactive,inactive,inactive,inactive,inactive,inactive,–,–,–,–
CC(C)(C)NC(=O)[C@@H]1CN(Cc2cccnc2)CCN1C[C@@H](O)C[C@@H](Cc1ccccc1)C(=O)N[C@H]1c2ccccc2C[C@H]1O,inactive,–,inactive,inactive,–,inactive,inactive,inactive,inactive,inactive,inactive,inactive,–,inactive,inactive,inactive,–,inactive,–,inactive
NC(N)=Nc1nc(CSCC/C(N)=N/S(N)(=O)=O)cs1,inactive,inactive,–,inactive,inactive,inactive,inactive,inactive,inactive,inactive,inactive,inactive,–,inactive,inactive,inactive,inactive,inactive,–,inactive
CC1=CC(=O)c2ccccc2C1=O,19.5 µM (active) and 26.6 µM (active),–,19.5 µM (active),24.5 µM (active),–,–,17.4 µM (active) and 11.9 µM (active),17.4 µM (active) and 21.3 µM (active),24.5 µM (active),inactive,43.6 µM (active),15.4 µM (active) and 29.8 µM (active),12.2 µM (active),17.4 µM (active),–,–,33.5 µM (active),–,–,–
CC(C)CCOCc1ccccc1,inactive,–,inactive,inactive,–,inactive,–,inactive,inactive,inactive,inactive,inactive,inactive,inactive,inactive,inactive,–,inactive,–,–
